The text below walks through data of ChEMBL document CHEMBL3433997, “St. Jude Leishmania screening dataset” (2016).

The structures appear in SMILES notation.

The term inhibition denotes the change of the read-out against control, counted positive when it falls.

Type in all cases: functional
Assay [1] deals with Solute carrier family 2, facilitated glucose transporter member 1 (Homo sapiens) (UniProt P11166). Briefly: ST_JUDE_LEISH: Cytotoxicity at 2uM final concentration against transgenic Leishmania Mexicana promastigotes LmGLUT1 that are glucose transport deficient and complemented with the human glucose transporter GLUT1. Activity is measured by DNA content using SYBR green in vitro.

Assay [2] addresses Hexose transporter 1 (Plasmodium falciparum) (UniProt O97467). Briefly: ST_JUDE_LEISH: Cytotoxicity at 2uM final concentration against transgenic Leishmania Mexicana promastigotes LmPfHT that are glucose transport deficient and complemented with the Plasmodium falciparum hexose transporter. Activity is measured by DNA content using SYBR green in vitro.
Assay [3] deals with Glucose transporter (Leishmania mexicana) (UniProt O61059). In words: ST_JUDE_LEISH: Cytotoxicity at 2uM final concentration against transgenic Leishmania Mexicana promastigotes LmGT2 that are glucose transport deficient and complemented with the L. Mexicana glucose transporter 2. Activity is measured by DNA content using SYBR green in vitro.

Solute carrier family 2, facilitated glucose transporter member 1 (Homo sapiens), sequence (P11166 whole entry): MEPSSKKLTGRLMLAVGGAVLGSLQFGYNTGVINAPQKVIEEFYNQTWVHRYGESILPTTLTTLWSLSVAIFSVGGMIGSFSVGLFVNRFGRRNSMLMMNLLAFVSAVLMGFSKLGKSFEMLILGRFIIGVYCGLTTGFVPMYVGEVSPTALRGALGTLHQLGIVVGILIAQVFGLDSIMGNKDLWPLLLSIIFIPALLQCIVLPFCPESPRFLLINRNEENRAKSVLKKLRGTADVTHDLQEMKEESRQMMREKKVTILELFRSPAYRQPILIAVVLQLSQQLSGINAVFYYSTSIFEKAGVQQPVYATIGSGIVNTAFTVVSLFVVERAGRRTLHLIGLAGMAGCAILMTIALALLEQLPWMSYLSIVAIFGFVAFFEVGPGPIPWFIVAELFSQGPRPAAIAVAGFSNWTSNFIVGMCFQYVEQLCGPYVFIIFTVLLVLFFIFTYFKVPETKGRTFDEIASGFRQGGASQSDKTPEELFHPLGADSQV

With `COc1cc(F)c2ncc(Cl)c(C(O)CN3CCC(NC(=O)c4ccc5c(c4)NC(=O)CS5)CC3)c2c1` (configuration not stated), the inhibition in assay [1] is 8.37%; in assay [2], 7.69%; in assay [3], 4.11%.
Taken in the same sequence, the figures for `CCN(CC)CCN(Cc1ccc(-c2ccc(Cl)cc2)cc1)C(=O)Cn1cc(CN(C)C)c(=O)nc1SCc1ccc(F)cc1` were 0.45%, 0.54% and 1.16%.
The like results for `CS(=O)(=O)CCNCc1nc(-c2ccc3ncnc(Nc4ccc(OCc5cccc(F)c5)c(Cl)c4)c3c2)cs1` were, in that order, 3.7%, 2.03% and -1.62%.
The like results for `Cc1ccccc1Nc1nc(NCCCO)c2ccccc2n1` were, in that order, 13.6%, 12.5% and 8.48%.
